About 5,500 (1.6%) of roughly 350,000 compounds were called active.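 Rule for the calls: active = significant combined selectivity score with lowered wild-type GFP, culture density cut under 30%, mutant RFP and density less affected; inactive = any of these conditions unmet.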 The list comes from a sample in which actives are over-represented; it also holds similar structures and randomly drawn compounds.
assay: reduced GFP signal of wild-type E. coli, primary screen, bacterial rRNA inhibitor project, GFP/RFP fluorescence, OD600, single point (AID 720706); details: E. coli WT GFP vs humanized-ribosome RFP mutants, 24 h; GFP signal change (wild-type ribosome): stronger effect = lower value, DMSO median 0, no signal -100; OD600 change: measured here: OD600 growth, DMSO median 0, no signal -100; RFP signal change: measured here: RFP humanized mutant strains, DMSO median 0, no signal -100, concentration not given here

SMILES | GFP signal change (wild-type ribosome) | OD600 change | RFP signal change
COc1cccc(S(=O)(=O)N2C[C@H](O)COC[C@H]3O[C@@H](CC(=O)N4CCN(c5ccccc5)CC4)CC[C@@H]32)c1 | -6.4% (inactive) | -3.12% | 2.98%
CC(C)NC(=O)N1CCCCN2[C@H](CO)[C@H](c3ccc(C#C[C@H](C)O)cc3)[C@H]2C1 | 5.37% (inactive) | 11.9% | 2.67%
Cc1cccc(CS(=O)(=O)c2ncc(Cl)c(C(=O)Nc3ccc(F)cc3)n2)c1 | 6.16% (inactive) | 2.7% | -4.49%
CC12CCC(=O)C=C1CCC1C2C(O)CC2(C)C1CCC2(O)C(O)CO (stereo not drawn) | 8.19% (inactive) | 4.56% | 4.01%
CN(C)CCCNC(=O)/C=C/c1ccc(OCc2c(F)cccc2Cl)cc1 | -45.5% (active) | -31% | -4.52%
CCC(=O)Nc1ccc2c(c1)OC[C@H](C)N(Cc1ccccc1OC)C[C@@H](C)[C@@H](OC)CN(C)C2=O | 0.179% (inactive) | 4.08% | 2.06%
CCN1C(=O)/C(=C2\SC(N3CCCCC3)=NC2=O)c2ccccc21 | -24% (active) | 0.66% | -4.52%
Cn1c(SCC(=O)Nc2nccs2)nnc1-c1cccnc1 | 11.6% (inactive) | 16.8% | -1.48%
O=C(c1ccc(F)cc1)N1CC(=O)N2[C@@H](CO)[C@H](c3ccc(C4=CCCC4)cc3)[C@@H]2C1 | 4.17% (inactive) | 4.94% | -0.136%
C[C@H](NC(=O)[C@H]1N[C@H]2c3ccc(-c4ccc(C(=O)N(C)C)cc4)c(=O)n3C[C@H]2[C@@H]1CO)c1ccccc1 | 1.87% (inactive) | 7.26% | -1.73%
O=C(COc1ccc(Cl)cc1Cl)N/N=C/c1ccccn1 | -7.74% (inactive) | -28.8% | 0.0022%
O=C(C[C@@H]1C[C@@H]2c3cc(NC(=O)c4ccc5c(c4)OCO5)ccc3O[C@@H]2[C@H](CO)O1)NCC1CC1 | -0.47% (inactive) | -2.45% | 1.83%
CN(C)CCOCCOc1ccc(Cl)c2ccccc12 | -18.5% (active) | -8.69% | 3.22%
CCCCN1CC(C)(C)[C@H](CC(=O)Nc2ccc(Br)cc2)C1=O | -12.6% (inactive) | -27.4% | -4.18%
CN(O)C(=S)c1ccccc1 | -58% (inactive) | -75.2% | -15%
CSc1ccc(CN(C)CC(=O)NCc2ccc(F)cc2)cc1 | -30.9% (active) | -24.5% | -8.04%
CCNC(=O)[C@@H]1[C@@H](CO)[C@@H]2Cn3c(ccc(C4=CCCCC4)c3=O)[C@@H]2N1Cc1ccccc1F | 1.16% (inactive) | -2.39% | 5.54%
C[C@H](CO)N1C[C@H](C)[C@H](CN(C)Cc2ccncc2)Oc2ccc(NC(=O)Nc3ccc(F)cc3)cc2C1=O | 0.717% (inactive) | -2.2% | -2.45%
CC[C@]1(C(=O)OC)[C@H]2C(=O)N(Cc3ccccc3)C(=O)[C@H]2[C@H]2CN=C(SCc3ccc(C#N)cc3)N21 | -22.2% (active) | -6.29% | 8.89%
COc1ccc(/C=C2\CCc3ccccc3C2=O)c(OC)c1OC | -21.9% (active) | -16.9% | -4.31%
COc1ccc2c3c([nH]c2c1)[C@H](CO)N(C(=O)C1CCC1)CC31CCN(Cc2cccc(F)c2)CC1 | -1.74% (inactive) | -5.93% | 3.15%

SMILES | GFP signal change (wild-type ribosome) | OD600 change | RFP signal change
COc1ccc(C#Cc2ccc([C@@H]3[C@H](CO)N4C(=O)CN(C(C)=O)C[C@@H]34)cc2)cc1 | -2.96% (inactive) | -13.2% | -2.12%
O=C(c1cccc(S(=O)(=O)N2CCCCCC2)c1)N1CCN(Cc2ccccc2)CC1 | -2.42% (inactive) | -10.1% | 4.63%
COc1ccccc1N1CCN(Cc2ccc(OC)c3ccccc23)CC1 | -21.9% (active) | -8.32% | -3.95%
O=C(C[C@@H]1CC[C@@H]2[C@H](COC[C@H](O)CN2S(=O)(=O)c2ccc(F)cc2)O1)NCc1ccc(Cl)c(Cl)c1 | -20.8% (inactive) | -43.9% | 0.781%
COC(=O)C1=C(C)N(Cc2cccc(C(F)(F)F)c2)C(=NCc2ccccc2)NC1c1ccc(Cl)cc1 (stereo not drawn) | -51.5% (inactive) | -79.1% | -15.9%
CCC(=O)N1CC(=O)N2[C@H](CO)[C@@H](c3ccc(-c4ccc(C(=O)N(C)C)cc4)cc3)[C@@H]2C1 | -0.311% (inactive) | -1.8% | 0.455%
C[C@@H]1CN([C@H](C)CO)C(=O)c2cccc(NS(=O)(=O)c3ccc(F)cc3)c2O[C@@H]1CN(C)S(=O)(=O)c1ccc(Cl)cc1 | -1.76% (inactive) | -16.2% | -1.81%
OCc1ccc(OCCCOc2cccc3cccnc23)cc1 | -10.7% (inactive) | -8.81% | -4.97%
COc1ccc(N(CC(=O)N2CCCCCC2)S(=O)(=O)c2ccccc2)cc1 | -1.75% (inactive) | -4.39% | -2.53%
CCc1c(C)c2ccc(OC3CCCCC3=O)cc2oc1=O (stereo not drawn) | 1.77% (inactive) | -3.25% | 1.07%
C[C@H](CO)N1C[C@H](C)[C@H](CN(C)Cc2ccccc2)OCCCC[C@H](C)Oc2ccc(NC(=O)CCC(F)(F)F)cc2C1=O | -1.2% (inactive) | -5.79% | -1.47%
CCn1c(NC(=O)c2nn(C)cc2Br)nc2ccccc21 | -17.8% (active) | -7.54% | 6.47%
O=C1CN(S(=O)(=O)Cc2ccccc2)C[C@@H]2[C@@H](c3ccc(C#Cc4cccc(F)c4)cc3)[C@@H](CO)N12 | -6.58% (inactive) | -36.6% | 26.9%
COc1ccc2c3c(n(C)c2c1)[C@H](CO)N(C(=O)c1ccc(F)cc1)CC31CCN(C(C)=O)CC1 | -0.941% (inactive) | 9.11% | -3.57%
O=C(NCCc1c[nH]c2ccccc12)C1CCN(Cc2ccc(Br)cc2)CC1 | -52.8% (inactive) | -78.6% | -12.4%
O=C(NNc1cc(Cl)cc(Cl)c1)c1c(F)cccc1Cl | -4.44% (inactive) | -4.42% | -0.438%
CCCN(C)C[C@@H]1Oc2ncc(-c3ccccc3F)cc2C(=O)N([C@@H](C)CO)C[C@@H]1C | 9.44% (inactive) | 19.7% | -1.32%
Cc1ccc(O)c(NC(=S)NC(=O)COc2ccc(Br)cc2)c1 | -23.6% (active) | -13.5% | 6.14%
CCN(CC(=O)NCc1ccc(F)cc1)S(=O)(=O)c1ccc(Cl)s1 | -6.72% (inactive) | -25.1% | -2.95%
Cn1c(CNC(=O)c2ccco2)nnc1SCC(=O)N1CCN(c2ccccc2)CC1 | 4.73% (inactive) | 14.2% | -0.921%
Cc1ccc(-n2c(C)cc(C(=O)CN3C(=O)C(=O)N(C4CCCC4)C3=O)c2C)cc1 | -12.3% (inactive) | -20.5% | 24%

SMILES | GFP signal change (wild-type ribosome) | OD600 change | RFP signal change
CC(=O)Nc1ccc(NC(=O)C2CCCN(S(=O)(=O)c3ccc(Cl)cc3)C2)cc1 (stereo not drawn) | 6.79% (inactive) | 9.12% | -1.21%
CC(C)(C)NC(=O)NC(=O)COC(=O)Cc1c(F)cccc1Cl | -13.1% (inactive) | -4.75% | 3.43%
COc1ccc(-n2cnnc2SCC(=O)Nc2cccc(S(N)(=O)=O)c2)cc1 | 5.58% (inactive) | 7.26% | -1.5%
COCCNC(=O)C[C@H]1C[C@H]2c3cc(NS(C)(=O)=O)ccc3O[C@H]2[C@H](CO)O1 | 3.03% (inactive) | -0.685% | -2.39%
CN1C(=O)c2cc(NC(=O)c3ccc(Cl)cc3)ccc2OC[C@H]2O[C@H](CC(=O)O)CC[C@H]21 | 1.69% (inactive) | 1.68% | -1.26%
CCCNC(=O)N1CC2(C1)[C@H](c1ccccc1)[C@@H](CO)N2C(=O)C1CC1 | 2.01% (inactive) | 4.92% | -0.981%
CCC(=O)N1C[C@@H](C)[C@H](OC)CN(C)C(=O)c2ccc(NC(=O)c3cc(C)on3)cc2OC[C@H]1C | 0.768% (inactive) | 1.75% | -1.23%
CCC(=O)N(C)C[C@@H]1Oc2cc(C#CCOC)ccc2S(=O)(=O)N([C@@H](C)CO)C[C@@H]1C | 2.66% (inactive) | 5.66% | -0.769%
S=C(NN=Cc1ccccn1)Nc1ccccn1 | -3.3% (inactive) | 1.4% | -6.11%
O=C(COC(=O)Cc1ccc(Cl)cc1Cl)NCc1ccco1 | -17.4% (inactive) | -6.25% | 0.815%
O=C(CCC(=O)c1cccs1)NC1CCCCCC1 | 13.3% (inactive) | 16.6% | 0.589%
COc1ccc2oc(C(=O)NCc3ccco3)c(C)c2c1 | -31.1% (active) | -11.6% | 2.2%
O=C(Nc1ccccc1F)N1CC(=O)N2[C@H](C1)[C@H](c1ccc(C#Cc3ccc(F)cc3)cc1)[C@@H]2CO | -2.23% (inactive) | -44.6% | 20.2%
CCC(=O)Nc1ccc2c(c1)C(=O)N(C)[C@H]1CC[C@H](CC(=O)NCC3CCCCC3)O[C@H]1CO2 | -0.704% (inactive) | -0.374% | -0.863%
Cc1ccccc1-c1cnc2c(c1)C(=O)N([C@H](C)CO)C[C@@H](C)[C@H](CN(C)C(=O)c1cccnc1)O2 | 2.61% (inactive) | 12.8% | -2.14%
CN(C)C(=S)Nc1ccc(Br)cc1Cl | -21.3% (active) | -3.38% | -5.33%
O=C(c1ccncc1)N1CC(=O)N2[C@H](CO)[C@H](c3ccc(-c4ccccc4F)cc3)[C@@H]2C1 | 3.75% (inactive) | -1.79% | -0.215%
Cc1ccccc1-c1ccc([C@H]2[C@@H](CO)N3C(=O)CN(C(=O)c4cccnc4)C[C@@H]23)cc1 | 3.51% (inactive) | 8.18% | -0.0435%
Cc1cc(C)c(C#N)c(Nc2cccc(Br)c2)n1 | 11.7% (inactive) | 6.25% | 3.63%

— PubChem BioAssay AID720706 (Broad Institute, 2013)
